According to PubChem BioAssay (EPA / NIEHS):
Active and inactive are the calls of the source. How the source made its calls: active means hit-call score of the fitted dose curve at least 0.9, where 1 is the maximum; inactive means score below 0.9.

Key:
[1] = read-out: Vascular endothelial growth factor receptor 2 (Homo sapiens) (UniProt P35968); experiment: BSK_4H_VEGFRII: BioMAP Diversity Plus: 4H Assay for Vascular endothelial growth factor receptor 2 (VEGFR2) Biomarker Activity (AID 2283031); settings: primary human endothelial cells (HUVEC); actives raise or lower the signal;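 on AC50: cell-surface VEGFR2 protein level quantified by ELISA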
In short: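 Primary human umbilical vein endothelial cells in the BioMAP 4H system were dosed with test chemical, and 24 h later VEGFRII was measured by ELISA. Activity was fitted bidirectionally against DMSO as negative control and baseline.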

[2] = read-out: Vascular cell adhesion molecule 1 (VCAM1), VCAM1 (gene 7412); experiment: BSK_4H_VCAM1: BioMAP Diversity Plus: 4H Assay for Vascular cell adhesion molecule 1 (VCAM1) Biomarker Activity (AID 2283033); settings: primary human endothelial cells (HUVEC); actives raise or lower the signal
In short: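 Primary human umbilical vein endothelial cells were exposed to chemicals for 24 h, after which VCAM-1 was quantified by ELISA. Responses were fitted bidirectionally against DMSO as negative control and activity baseline.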

[3] = read-out: Interferon-gamma inducible Protein 10 (IP10), CXCL10 (gene 3627); experiment: BSK_BE3C_IP10: BioMAP Diversity Plus: BE3C Assay for Interferon-gamma inducible Protein 10 (IP10) Biomarker Activity (AID 2283034); settings: primary human bronchial epithelial cells; actives raise or lower the signal
In short: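 Human primary bronchial epithelial cells were exposed to chemicals for 24 hours, after which IP-10 levels were measured by ELISA. Data were fitted bidirectionally against DMSO, which served as the negative control and activity baseline.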

[4] = read-out: Monokine induced gamma interferon (MIG), CXCL9 (gene 4283); experiment: BSK_BE3C_MIG: BioMAP Diversity Plus: BE3C Assay for Monokine induced gamma interferon (MIG) Biomarker Activity (AID 2283035); settings: primary human bronchial epithelial cells; actives raise or lower the signal
In short: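 Primary human bronchial epithelial cells treated for 24 h; MIG levels measured by ELISA, fitted bidirectionally versus DMSO. Parallel SRB total-protein staining assessed cytotoxicity.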

[5] = read-out: Transforming growth factor beta 1 (TGFb1), TGFB1 (gene 7040); experiment: BSK_BE3C_TGFb1: BioMAP Diversity Plus: BE3C Assay for Transforming growth factor beta 1 (TGFb1) Biomarker Activity (AID 2283036); settings: primary human bronchial epithelial cells; actives raise or lower the signal
In short: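 Human primary bronchial epithelial cells (BE3C system) were dosed with chemical and TGF-b1 levels measured by ELISA at 24 h. Activity was fitted bidirectionally relative to DMSO negative control as baseline.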

[6] = read-out: Plasminogen activator inhibitor-1 (PAI1), SERPINE1 (gene 5054); experiment: BSK_BE3C_PAI1: BioMAP Diversity Plus: BE3C Assay for Plasminogen activator inhibitor-1 (PAI1) Biomarker Activity (AID 2283037); settings: primary human bronchial epithelial cells; actives raise or lower the signal
In short: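 Human primary bronchial epithelial cells were exposed to chemical for 24 h, then PAI-1 was quantified by ELISA. Activity was fitted bidirectionally relative to the DMSO negative control baseline.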

[7] = read-out: urokinase plasminogen activator (uPA), PLAU (gene 5328); experiment: BSK_BE3C_uPA: BioMAP Diversity Plus: BE3C Assay for urokinase plasminogen activator (uPA) Biomarker Activity (AID 2283038); settings: primary human bronchial epithelial cells; actives raise or lower the signal
In short: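 Human primary bronchial epithelial cells were exposed to chemical for 24 h, then uPA levels were measured by ELISA. Responses were fitted bidirectionally against DMSO as negative control and baseline. Parallel SRB staining of total protein gauged overt cytotoxicity.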

[8] = read-out: Urokinase-type plasminogen activator receptor (uPAR), PLAUR (gene 5329); experiment: BSK_BE3C_uPAR: BioMAP Diversity Plus: BE3C Assay for Urokinase-type plasminogen activator receptor (uPAR) Biomarker Activity (AID 2283039); settings: primary human bronchial epithelial cells; actives raise or lower the signal
In short: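 Primary human bronchial epithelial cells were dosed with chemical and harvested 24 h later; uPAR was quantified by ELISA. Activity was fitted bidirectionally against DMSO as negative control and baseline.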

[9] = read-out: Interleukin-6 (IL6), IL6 (gene 3569); experiment: BSK_CASM3C_IL6: BioMAP Diversity Plus: CASM3C Assay for Interleukin-6 (IL6) Biomarker Activity for (AID 2283040); settings: primary human coronary artery smooth muscle cells; actives raise or lower the signal
[10] = read-out: Tissue plasminogen activator (tPA), PLAT (gene 5327); experiment: BSK_BE3C_tPA: BioMAP Diversity Plus: BE3C Assay for Tissue plasminogen activator (tPA) Biomarker Activity (AID 2283041); settings: primary human bronchial epithelial cells; actives raise or lower the signal
In short: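 Human primary bronchial epithelial cells were dosed with chemical and tPA biomarker levels measured by ELISA 24 hours later. Activity was fitted bidirectionally against DMSO as negative control and baseline.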

[11] = read-out: Interleukin-8 (IL8), CXCL8 (gene 3576); experiment: BSK_CASM3C_IL8: BioMAP Diversity Plus: CASM3C Assay for Interleukin-8 (IL8) Biomarker Activity (AID 2283042); settings: primary human coronary artery smooth muscle cells; actives raise or lower the signal;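 further: IL-8 protein level quantified by ELISA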
[12] = read-out: Human Leukocyte Antigen - DR isotype (HLADR), HLA-DRA (gene 3122); experiment: BSK_CASM3C_HLADR: BioMAP Diversity Plus: CASM3C Assay for Human Leukocyte Antigen - DR isotype (HLADR) Biomarker Activity (AID 2283043); settings: primary human coronary artery smooth muscle cells; actives raise or lower the signal;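 further: cell-surface HLA-DR protein level quantified by ELISA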
[13] = read-out: Macrophage colony-stimulating factor (MCSF), CSF1 (gene 1435); experiment: BSK_CASM3C_MCSF: BioMAP Diversity Plus: CASM3C Assay for Macrophage colony-stimulating factor (MCSF) Biomarker Activity (AID 2283044); settings: primary human coronary artery smooth muscle cells; actives raise or lower the signal;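 further: M-CSF protein amount quantified by ELISA after 24 h exposure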
[14] = read-out: Low-density lipoprotein receptor (LDLR), LDLR (gene 3949); experiment: BSK_CASM3C_LDLR: BioMAP Diversity Plus: CASM3C Assay for Low-density lipoprotein receptor (LDLR) Biomarker Activity (AID 2283045); settings: primary human coronary artery smooth muscle cells; actives raise or lower the signal;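 further: LDLR protein level on the cell surface quantified by ELISA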
[15] = read-out: Monocyte Chemoattractant Protein-1 (MCP1), CCL2 (gene 6347); experiment: BSK_CASM3C_MCP1: BioMAP Diversity Plus: CASM3C Assay for Monocyte Chemoattractant Protein-1 (MCP1) Biomarker Activity (AID 2283046); settings: primary human coronary artery smooth muscle cells; actives raise or lower the signal;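 further: MCP-1 level quantified by ELISA 24 h after dosing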
[16] = BSK_CASM3C_Proliferation: Cell Proliferation Assessment in the BioMAP Diversity Plus: CASM3C Assay (AID 2283047); settings: primary human coronary artery smooth muscle cells;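 further: sulforhodamine B total protein stain as relative cell number at 560 nm; sub-confluent cells exposed 48 h before staining; fitted both ways against DMSO so gain or loss of cell number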
[17] = read-out: Monokine induced gamma interferon (MIG), CXCL9 (gene 4283); experiment: BSK_CASM3C_MIG: BioMAP Diversity Plus: CASM3C Assay for Monokine induced gamma interferon (MIG) Biomarker Activity (AID 2283048); settings: primary human coronary artery smooth muscle cells; actives raise or lower the signal
[18] = read-out: serum amyloid A (SAA), SAA1 (gene 6288); experiment: BSK_CASM3C_SAA: BioMAP Diversity Plus: CASM3C Assay for serum amyloid A (SAA) Biomarker Activity (AID 2283049); settings: primary human coronary artery smooth muscle cells; actives raise or lower the signal;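 further: SAA protein level quantified by ELISA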
[19] = BSK_CASM3C_SRB: Viability Assessment in the BioMAP Diversity Plus: CASM3C Assay (AID 2283050); settings: primary human coronary artery smooth muscle cells;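 further: total protein by SRB staining as cytotoxicity measure in parallel cultures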

Measured: AC50

CCCC(=O)OCCC(C)C
inactive: all assays above

CCN(Cc1cccnc1)C(=O)c1cccc(Cl)c1[C@]1(C)C(=O)N(Cc2ccc(OC)cc2OC)c2ccc(Cl)cc21
active: [1] 6.81 µM | [3] 12.1 µM | [6] 3.79 µM | [7] 5.67 µM | [8] 6.94 µM | [9] 12.3 µM | [12] 29.8 µM | [14] 1.39 µM | [16] 12.6 µM
inactive: all other assays above

CCCCCCCCOc1ccc(C(=O)c2ccccc2)c(O)c1
inactive: all assays above

O=C(O)Cc1cc(I)c(Oc2ccc(O)c(I)c2)c(I)c1
active: [2] 18.7 µM | [3] 10.3 µM | [4] 33.9 µM | [6] 15.2 µM | [8] 32.8 µM | [9] 29.6 µM | [10] 15.9 µM
inactive: all other assays above

Cc1cn([C@H]2C[C@H](N=[N+]=[N-])[C@@H](CO)O2)c(=O)[nH]c1=O
inactive: all assays above

Oc1ccc2ccccc2c1
active: [3] 32.5 µM | [9] 20 µM
inactive: all other assays above

O=C(O)c1ccccc1C(=O)OCc1ccccc1
inactive: all assays above

NCc1cccc(C2CCN(C(=O)c3ccc(C#Cc4ccccc4F)o3)CC2)c1
inactive: [1] | [15]
active: [2] 26.2 µM | [3] 12.4 µM | [4] 13.7 µM | [5] 13.1 µM | [6] 13.8 µM | [7] 7.93 µM | [8] 11.8 µM | [9] 33.9 µM | [10] 7.07 µM | [11] 34.7 µM | [12] 13.3 µM | [13] 28.4 µM | [14] 35.3 µM | [16] 22.3 µM | [17] 34 µM | [18] 27.7 µM | [19] 16 µM

CN(C)c1ccc(C(=C2C=CC(=[N+](C)C)C=C2)c2ccc(N(C)C)cc2)cc1
active: [1] 0.148 µM | [2] 5.55 µM | [3] 5.52 µM | [4] 6.32 µM | [5] 0.73 µM | [6] 0.228 µM | [7] 1.97 µM | [8] 5.52 µM | [9] 6.61 µM | [11] 5.56 µM | [12] 7.11 µM | [13] 6.36 µM | [14] 5.4 µM | [15] 1.07 µM | [16] 2.06 µM | [17] 8.07 µM | [18] 0.822 µM | [19] 7.66 µM

Cc1occc1C(=O)Nc1ccc(C(=O)N2CCC(F)(F)/C(=C\C(=O)N3CCC(N4CCCCC4)CC3)c3ccccc32)cc1
active: [2] 9.44 µM | [14] 10.8 µM
not listed: [5]
inactive: all other assays above

O=CCCCC=O
active: [2] 31.5 µM | [6] 32.8 µM | [12] 30.2 µM | [16] 23.5 µM
inactive: all other assays above

Cc1cc2c(cc1C(F)(F)F)N(C(=O)Nc1ccc(Oc3cccnc3C)nc1)CC2
active: [3] 13.1 µM | [7] 11.7 µM | [12] 16.6 µM | [13] 30.6 µM | [14] 3.81 µM | [15] 28.3 µM | [16] 13.8 µM | [19] 26.3 µM
inactive: all other assays above

CC[C@H](NC(=O)c1cc(F)ccc1NS(=O)(=O)c1cccc2cccnc12)c1ccccc1
active: [14] 7.05 µM
inactive: all other assays above

CC(=O)N1CCN(c2ccc(OC[C@H]3CO[C@](Cn4ccnc4)(c4ccc(Cl)cc4Cl)O3)cc2)CC1
active: [2] 33.6 µM | [3] 29.4 µM | [14] 2.94 µM | [16] 28 µM
not listed: [13]
inactive: all other assays above

CC(C)(C)c1csc(-c2cc3cc(OCc4ccccc4CC(=O)O)ccc3o2)n1
active: [1] 9.41 µM | [2] 31.1 µM | [3] 6.96 µM | [4] 11.4 µM | [6] 5.03 µM | [7] 11.6 µM | [8] 12.2 µM | [10] 6.81 µM | [12] 29 µM | [13] 28.2 µM | [16] 34 µM | [19] 31 µM
inactive: [5] | [9] | [11] | [14] | [15] | [17] | [18]
